In the library only some 0.97% were active in any assay of this set; here they are far more common.
Six1-Eya2 inh = qHTS Assay for Inhibitors of the Six1/Eya2 Interaction | Homeobox protein SIX1 (Homo sapiens) + Protein phosphatase EYA2 (Homo sapiens), … | AlphaScreen GST-Six1/His-Eya2 binding, biochemical; stronger effect = lower value | activity change, % (no concentration beside the values) | hit rate 0.56% among 360,000 | AID 651725, 2012
Target sequence (O00167 whole entry, looked up): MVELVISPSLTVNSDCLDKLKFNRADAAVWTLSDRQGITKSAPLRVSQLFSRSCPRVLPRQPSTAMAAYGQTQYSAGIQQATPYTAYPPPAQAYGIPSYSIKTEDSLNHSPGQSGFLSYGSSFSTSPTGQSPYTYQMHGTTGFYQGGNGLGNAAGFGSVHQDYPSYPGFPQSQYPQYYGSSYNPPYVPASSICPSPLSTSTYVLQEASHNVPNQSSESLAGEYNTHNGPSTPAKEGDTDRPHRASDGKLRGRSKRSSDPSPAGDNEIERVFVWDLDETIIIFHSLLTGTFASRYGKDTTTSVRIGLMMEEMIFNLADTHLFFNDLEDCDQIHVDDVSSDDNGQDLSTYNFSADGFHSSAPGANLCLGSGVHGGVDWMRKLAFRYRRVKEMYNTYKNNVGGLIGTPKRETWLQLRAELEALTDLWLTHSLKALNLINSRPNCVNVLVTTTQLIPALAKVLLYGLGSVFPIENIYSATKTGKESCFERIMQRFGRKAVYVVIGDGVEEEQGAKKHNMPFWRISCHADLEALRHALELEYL
Target sequence (Q15475 whole entry, looked up): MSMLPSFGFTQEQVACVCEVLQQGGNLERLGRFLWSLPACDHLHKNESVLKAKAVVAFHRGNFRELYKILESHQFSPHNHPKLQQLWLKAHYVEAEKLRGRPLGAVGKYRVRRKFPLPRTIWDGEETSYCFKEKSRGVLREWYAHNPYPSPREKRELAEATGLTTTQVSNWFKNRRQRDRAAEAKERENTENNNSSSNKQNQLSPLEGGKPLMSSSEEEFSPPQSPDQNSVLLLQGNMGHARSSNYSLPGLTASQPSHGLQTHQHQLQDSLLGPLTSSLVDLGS
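AlphaScreen with GST-Six1 and His-Eya2 (5X mix: 250 nM and 500 nM), glutathione donor and nickel acceptor beads; buffer 50 mM Tris pH 8.0, 300 mM NaCl, 1 mM TCEP; 1 h at 37 C in the dark.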
CCT chaperon mod = High-Throughput Screening for Modulators of Cytosolic Chaperonin Activity; hit rate 0.3% among 360,000; purified chaperonin ATPase assay, HTRF ADP detection, 30 min; activity change, % (test concentration not listed), hits read low; in the data active = activity change below about -30%
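TRiC at 40 or 20 nM final (batch-dependent) in 30 mM Tris pH 7.4, 100 mM KCl, 5 mM MgCl2, 1 mM DTT, with compound at single 76 uM and 10 uM ATP, 30 min at 37 deg C. ADP detected by HTRF Transcreener, 665/615 ratio.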
PI4K2A inh = qHTS for small molecular inhibitors of PI4K2A. hit rate 0.13% among 420,000. activity change, negative = inhibition, % at 76.9 µM. purified PI4K2A, ADP-Glo luminescence, 1 h; stronger effect = lower value; in the data active = activity change below about -50%; inconclusive = mostly about -30% to -49%;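 also: -100% = wells without enzyme as full effect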
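In this quantitative HTS, ADP production by PI4K2A was quantified luminescently after 1 h at ambient temperature; 100 microM adenosine served as plate-quality control.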
Eya2 phos inh = qHTS Assay for Inhibitors of the Phosphatase Activity of Eya2; Potency, µM (series often up to 76.9 µM), for the others: at the highest dose activity, negative = inhibition, hits mostly inhibitors; recombinant Eya2, OMFP fluorescence dephosphorylation (OMFP is methylfluorescein phosphate); AID 488837, 2010; hit rate 0.006% among 330,000; active = well fitted inhibition curve with a large enough effect; inconclusive = small, poorly fitted or top-dose-only effect, or effect the other way; also: potency is read from the fitted curve at half-maximal effect
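Eya2 (0.2 uM) preincubated 10 min at ambient with compound, then OMFP substrate added at 50 uM; 10 min reaction in 50 mM HEPES pH 7.5, 50 mM NaCl, 5 uM MgCl2, 0.05% BSA, 1 mM DTT. Fluorescence read at Ex 485/Em 525 nm.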
CtBP-E1A blk = qHTS Assay for Inhibitors of the CtBP/E1A Interaction; hit rate 0.49% among 340,000; AID 651724, 2012; CtBP / adenovirus E1A interaction (AlphaScreen); activity change, % (test concentration not listed); AlphaScreen GST-E1A/His-CtBP binding, 1536-well; stronger effect = lower value
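AlphaScreen with 125 nM GST-E1A and 125 nM His-CtBP (5X stocks) in Tris pH 8.0, 300 mM NaCl, BSA, Tween 20, TCEP. Compounds preincubated 2 h at 37 deg C, then glutathione donor/nickel acceptor beads added for 1 h at 37 deg C in dark.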
* hit, by the source's call; ? = inconclusive; . = no result given; ! = repeats disagree. Rule as the data show it, unless noted: active = activity change below about -65%; inconclusive = mostly about -30% to -63%; inactive = weaker than that. Unless noted, % is scaled to controls: 0 for no effect and ±100 for the full control effect.

SMILES | Six1-Eya2 inh | CCT chaperon mod | PI4K2A inh | Eya2 phos inh | CtBP-E1A blk
COc1cc(/C=C2\C(=O)N(c3ccc(S(N)(=O)=O)cc3)N=C2C)ccc1OC(=O)c1ccco1 | -6 | -1 | -52* | 0% | 7
O=C1N(Cc2cccnc2)C[C@@H]2C[C@@H](c3cccc(OC4CCCC4)c3)N3CCC[C@@]123 | -3 | -51* | 3 | 7% | -13
Cc1cc(C)cc(C(=O)NCCn2cc(SCC(=O)N3CCOCC3)c3ccccc32)c1 | 10 | -32* | 3 | 12% | 0
Cc1n[nH]c(=S)n(/N=C/c2cccc([N+](=O)[O-])c2)c1=O | ? | -1 | 4 | -7% | -66*
COc1ccc(OC)c(Nc2ncc3c(n2)CCN(Cc2cc(OC)c(OC)c(OC)c2)C3)c1 | . | . | 3 | . | .
CC(C)CCNC(=O)c1cn(CC(C)C)c(=O)c2c1c1ccccc1n2C | -2 | -41* | 3 | -1% | .
O=C(c1cc(F)cc(F)c1)N1CCC(c2nc(-c3ccc(S(=O)(=O)N4CCCC4)cc3)no2)CC1 | . | . | -1 | . | .
Cc1nc(Nc2ccccc2F)c2oc3ccccc3c2n1 | 2 | -49* | -1 | -6% | 4
Cc1ccc(Cl)cc1NC(=O)c1ccc(NC(=O)N2CCSc3ncccc32)cc1 | . | . | -2 | . | .
Cc1nc(N)sc1-c1csc(Nc2cccc(O)c2)n1 | -69* | 1 | -6 | 5% | ?
O=C(O)c1cccc2cccc(-c3c4ccc(=O)c(O)c-4oc4c(O)c(O)ccc34)c12 | -76* | 1 | -55* | . | 0
O=C(Nc1ccc(N2CCCCC2)cc1)c1ccccc1 | -16 | -66* | -14 | 14% | 8
Cc1nc2ccccn2c1C(=O)NNC(=S)Nc1ccc(Cl)cc1 | -4 | -4 | -1 | 7% | 2
Nc1ccc(N2CCOCC2)c2nonc12 | -6 | -2 | -60* | -7% | .
NC(Cc1ccc(Cl)cc1)c1csc(Nc2cc(Oc3ccccc3)ncn2)n1 (configuration not stated) | -10 | 1 | -4 | . | -15
CC(=O)Nc1sc2c(c1C#N)CCCC2 | 0 | -3 | -1 | . | -6
CCOC(=O)Cn1c(=O)n(CC2CCCO2)c2nc(-c3ccccc3Cl)nc(C(N)=O)c21 (configuration not stated) | . | . | -4 | . | .
C=CC(C)=C[C@@]1(C)SC(=O)C(C)=C1O | . | . | 0 | -2% | .
NCCCCNCCCN | 1 | -1 | -3 | -1% | 5
CC1Sc2n(c3ccccc3[n+]2C)N=C1c1ccccc1 (configuration not stated) | 0 | -34* | 2 | 3% | -3
NC(=O)CSc1nnc(-c2cc3ccccc3o2)n1Cc1ccccc1 | 0 | -62* | -8 | -13% | 5
O=C(O)c1ccccn1 | ? | -1 | -8 | 3% | -66*
NC(c1ccccc1)c1csc(Nc2ccc(C(=O)NCCCO)cn2)n1 (configuration not stated) | -83* | -1 | -4 | . | -85*
COCCCNC(=S)N/N=C/c1cccc(OC)c1O | -90* | -2 | -6 | -12% | -92*
Cc1c2cnn(CC(=O)N3CCN(c4ccc(F)cc4)CC3)c(=O)c2c(C)n1Cc1ccc(F)cc1 | . | . | -4 | . | .
SMILES | Six1-Eya2 inh | CCT chaperon mod | PI4K2A inh | Eya2 phos inh | CtBP-E1A blk
O=S(=O)(c1ccc2nc(-c3ccco3)c(-c3ccco3)nc2c1)N1CCOCC1 | ? | -5 | -55* | -2% | -28
Cc1ccc(S(=O)(=O)CCC(=O)Nc2nc(-c3cccnc3)cs2)cc1 | 1 | -1 | 2 | -1% | 6
COc1ccc(-c2csc(Nc3ccc(S(=O)(=O)Nc4cc(OC)nc(OC)n4)cc3)n2)cc1 | -17 | -1 | -1 | -23% | -21
CCCCC(C(=O)O)C(C)CC(=O)Nc1ccn(-c2ccccc2)n1 (configuration not stated) | 5 | -1 | 0 | -12% | 7
CCn1c(Oc2cccc(Br)c2)nc2c1c(=O)n(C)c(=O)n2C | -6 | -44* | 2 | -4% | -11
Cc1nn2c(-c3ccc(S(=O)(=O)N4CCN(CCO)CC4)o3)nnc2c2ccccc12 | ? | -4 | -1 | 4% | -75*
O=C(COC(=O)C1CC(=O)N(Cc2ccco2)C1)c1ccc(OC(=O)c2ccco2)cc1 (configuration not stated) | ? | -1 | -7 | 0% | 0
Cc1cccc(NC(=O)COC(=O)c2cc(C)oc2C)c1 | 1 | 3 | 4 | -4% | -5
CCOc1ccc(N(C)C(CNS(=O)(=O)c2ccccc2)c2ccccc2)cc1 (configuration not stated) | . | . | 0 | . | .
C=CCn1c(SCC(=O)N2CCOCC2)nnc1C(C)NC(=O)c1ccccc1 (configuration not stated) | 3 | -47* | -2 | 5% | -7
CCc1nnc(NC(=O)CSc2nnc(-c3ccccc3O)o2)s1 | 0 | -56* | -5 | -17% | .
O=C(CCC1N=C2c3ccccc3N=C(SCC(=O)Nc3cccc(Cl)c3)N2C1=O)NCc1ccco1 (configuration not stated) | . | . | 2 | . | .
CCC(C)NC(=O)c1c(F)c(F)c(F)c(F)c1F (configuration not stated) | 9 | 3 | -63* | 0% | 10
C/C(=N\NC(=O)c1cc(C)nc2ccccc12)c1ccccn1 | -89* | -1 | 6 | -11% | -92*
Oc1c(Cl)cc(Cl)cc1CNc1ccc(Br)cn1 | -70* | -2 | 4 | 2% | -75*
O=C(CNCc1ccncc1)Nc1cc(S(=O)(=O)N2CCCCC2)ccc1Cl | -1 | 0 | 5 | 14% | .
COc1ccc(Cl)cc1-n1nnc(-c2nc(-c3ccccc3)no2)c1C | . | . | -5 | . | .

Screening results as filed in PubChem BioAssay.
